Six compounds from PubChem BioAssay (Tox21) can be followed below.

The target in experiment [1] is Progesterone receptor (Homo sapiens) (UniProt P06401). Put plainly: qHTS assay to identify small molecule antagonists of the progesterone receptor (PR) signaling pathway (AID 1346795; active = well fitted inhibition curve with a large enough effect in the signal ratio in the repeat runs, not every such curve was filed as active; the % refers to the signal ratio; note: potency is the fitted concentration of half-maximal effect). The essentials: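 After 6 hr plating at 37C in 2% stripped-serum medium, PR-UAS-bla HEK293T cells got compounds, then 1 nM R5020. Sixteen hours later, LiveBLAzer substrate was applied for 2 hr at room temperature and fluorescence was recorded.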
In general terms: Quantitative high-throughput screening tests each substance at several concentrations.

The nature of experiment [2]: qHTS assay to identify small molecule agonists of the progesterone receptor (PR) signaling pathway - cell viability counter screen (AID 1346799; calls by dose curve; note: nearly all actives have a fitted effect of over 45% in size; note: potency is the fitted concentration of half-maximal effect). Put shortly: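 Viability was scored by ATP luminescence (CellTiter-Glo, 30 min, room temperature) in the same wells used for the reporter readout, after 16 hr compound exposure of PR-UAS-bla HEK293T cells.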
Experiment [3] can be described thus: qHTS assay to identify small molecule antagonists of the TGF-beta/Smad signaling pathway - cell viability counter screen (AID 1346824). Note: nearly all actives have a fitted effect of over 50% in size. Put shortly:
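Cytotoxicity counter-screen run in the same wells as the beta-lactamase Smad reporter read: CellTiter-Glo luminescence after 30 min at room temperature. HEK 293T SBE-bla cells had 5 hr compound exposure at 37 C with TGF-beta1 (0.25 ng/mL stock).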

A short description of experiment [4]: qHTS assay to identify small molecule agonists of the TGF-beta/Smad signaling pathway - cell viability counter screen (AID 1346829). Note: top concentration of the series differs between compounds; nearly all actives have a fitted effect of over 45% in size. The essentials:
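After overnight seating at 37 C and 5% CO2, reporter cells got compounds for 5 hr and FRET substrate for 2 hr; cell viability then came from CellTiter-Glo luminescence.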

Experiment [5] in a line: qHTS assay to identify small molecule agonists of the TGF-beta/Smad signaling pathway (AID 1346859; active = well fitted activation curve with a large enough effect in the signal ratio in the repeat runs, not every such curve was filed as active; the % refers to the signal ratio; note: series mostly up to about 77 µM). The essentials: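 Dual-wavelength fluorescence (460/530 nm emission) quantified beta-lactamase expression under the Smad binding element in HEK 293T cells following 5 hr compound treatment at 37 C.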
The nature of experiment [6]: Human pregnane X receptor (PXR) small molecule agonists, qHTS cell viability counter screen (AID 1346977). Note: nearly all actives have a fitted effect of over 50% in size. Note: potency is the fitted concentration of half-maximal effect. The essentials:
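HepG2 cells stably carrying the PXR-Luc reporter are cultured with 5% charcoal-stripped FBS and treated with compounds for 24hr. CellTiter-Fluor is added at 23hr and fluorescence is read after 1hr.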

The nature of experiment [7]: Caspase-3/7 induction in HepG2 cells by small molecules, qHTS assay (AID 1346978). Note: nearly all actives have a fitted effect of over 15% in size. The essentials: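 Caspase-3/7 induction was measured by Caspase-Glo 3/7 luminescence (30 min, room temperature) after a 17 hr compound exposure of wild-type HepG2 cells seeded at 2,000 per well and pre-incubated 5 hr.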
Experiment [8] is described as follows: Caspase-3/7 induction in CHO-K1 cells by small molecules, qHTS cell viability counter screen (AID 1346979). Note: nearly all actives have a fitted effect of over 35% in size. Note: potency is the fitted concentration of half-maximal effect. Put shortly: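 Seeding: 1,500 CHO-K1 cells/well. Rest: 5hr, 37C. Treatment: compounds in DMSO, 16hr. Read: CellTiter-Fluor, 1hr, fluorescence.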
A short description of experiment [9]: Caspase-3/7 induction in CHO-K1 cells by small molecules, qHTS assay (AID 1346980). Note: nearly all actives have a fitted effect of over 15% in size. The essentials: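 Luminescent Caspase-Glo 3/7 read (30min, room temperature) quantified apoptosis induction. Cells were wild-type CHO-K1, treated with compound for 17hr at 37 C and 5% CO2.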
The nature of experiment [10]: Caspase-3/7 induction in HepG2 cells by small molecules, qHTS cell viability counter screen (AID 1346981). Note: nearly all actives have a fitted effect of over 30% in size. Note: potency is the fitted concentration of half-maximal effect. Put shortly:
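Steps: seed 2,000 HepG2 cells per well; incubate 5 hr at 37 C; pin-add compounds in DMSO; incubate 16 hr; add CellTiter-Fluor; after 1 hr at 37 C and 5% CO2, read fluorescence.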

Experiment [11] concerns the target Nuclear receptor subfamily 1 group I member 2 (Rattus norvegicus) (UniProt Q9R1A7). Put plainly: Rat pregnane X receptor (rPXR) activation by small molecules, qHTS assay (AID 1346983). Note: nearly all actives have a fitted effect of over 20% in size. The following applies: rPXR luciferase reporter cells, One-Glo luminescence, 24 h; stronger effect = higher value. The essentials:
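Luminescent readout (One-Glo luciferase, 30 min room temperature) followed 24 hr compound treatment at 37 C of rPXR cells plated 2,000 per well and preincubated 5hr; qHTS format with compounds delivered in DMSO.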

The target of experiment [12] is Nuclear receptor subfamily 1 group I member 2 (Homo sapiens) (UniProt O75469). Put plainly: Human pregnane X receptor (PXR) small molecule agonists, qHTS assay (AID 1346982). Note: nearly all actives have a fitted effect of over 35% in size. Note: potency is the fitted concentration of half-maximal effect. Put shortly:
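Agonist mode qHTS: PXR-Luc HepG2 cells plated 5 hr before DMSO-dissolved compounds were pinned in, cultured 24 hr at 37 C, 5% CO2; ONE-Glo luminescence readout.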

The target in experiment [13] is Cytochrome P450 2D6 (Homo sapiens) (UniProt P10635). Put plainly: Cytochrome P450 Family 2 Subfamily D Member 6 (CYP2D6) small molecule antagonists: luciferase reporter qHTS assay (AID 1671196). Note: nearly all actives have a fitted effect of over 50% in size. Note: potency is the fitted concentration of half-maximal effect. Put shortly: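 P450-Glo format: CYP2D6 converts a proluciferin substrate to luciferin in an NADPH-driven reaction lasting 1 h at room temperature. Light output, proportional to CYP2D6 activity, reflects interference by test chemicals.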
Background: Reporter assays use an easily measured gene product as a stand-in for the process of interest.

For experiment [14], the target named is Cytochrome P450 2C19 (Homo sapiens) (UniProt P33261). Put plainly: Cytochrome P450 Family 2 Subfamily C Member 19 (CYP2C19) small molecule antagonists: luciferase reporter qHTS assay (AID 1671197). Note: nearly all actives have a fitted effect of over 65% in size. Note: potency is the fitted concentration of half-maximal effect. The essentials:
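Inhibition of CYP2C19 was scored from loss of luminescence in a P450-Glo proluciferin substrate assay, NADPH-started and run 1 h at 37C, with ketoconazole as positive control.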

Experiment [15] concerns the target Thyrotropin-releasing hormone receptor (Homo sapiens) (UniProt P34981). In words: qHTS assay to identify small molecule antagonists of the thyrotropin-releasing hormone receptor (TRHR) signaling pathway (AID 1346877; active = well fitted inhibition curve with a large enough effect in the repeat runs, not every such curve was filed as active; note: series mostly up to about 51 µM). Put shortly: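 Cells (TRHR-HEK293) are plated and kept 18 h at 37 °C/5% CO2. A calcium-sensitive dye is added for 2 h, compound follows for 5 min at room temperature, and TRH is then given at 1 nM final.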

Experiment [16] shares this target. Put plainly: qHTS assay to identify small molecule agonists of the thyrotropin-releasing hormone receptor (TRHR) signaling pathway (AID 1346891; calls by dose curve;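 note: HEK293 cells expressing TRHR with calcium dye readout; series mostly up to about 58 µM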). Put shortly:
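Kinetic fluorescence (3 min, 1 s intervals) reported intracellular calcium after compound transfer onto TRHR-Hek293 cells pre-loaded with dye for 2 h at 37 °C.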

The target of experiment [17] is Nuclear receptor subfamily 1 group I member 2 (Homo sapiens) (UniProt O75469). In words: CYP3A4 induction through human pregnane X receptor (PXR) by small molecules, qHTS assay (AID 1346984). Note: nearly all actives have a fitted effect of over 40% in size. The essentials:
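Steps: seed DPX-2 cells, 5 hr at 37C; pin-transfer compounds; 24 hr at 37C; add Luciferin-IPA (3uM final), 3 hr at 37C; add One-Glo, 30 min RT; read luminescence.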

Experiment [18] shares this target. In words: Human pregnane X receptor (PXR) activation by small molecules, qHTS assay (AID 1346985). Note: nearly all actives have a fitted effect of over 40% in size. Put shortly: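 DPX-2 cells (HepG2 co-transfected with a PXR response element and a CYP3A4-promoter luciferase construct) were seeded at 2,000 per well, rested 5 hr at 37C, then exposed to DMSO-dissolved compounds for 24 hr. Activation was read as luciferase luminescence.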

In experiment [19] the target is Cytochrome P450 2C9 (Homo sapiens) (UniProt P11712). In words: Cytochrome P450 Family 2 Subfamily C Member 9 (CYP2C9) small molecule antagonists: luciferase reporter qHTS assay (AID 1671198). Note: nearly all actives have a fitted effect of over 50% in size. Note: potency is the fitted concentration of half-maximal effect. The essentials:
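Enzyme-substrate mix preincubated with compound 10 min at room temperature; reaction started with NADPH regeneration solution, 1 h 37C. Luminescent luciferin product read after 20 min detection reagent.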

Several values for one entry are separate records, joined by “and”; a condition that tells them apart may be missing. Equal values may be shown once. Inconclusive results are not listed. The source holds several records for some structures; these can differ, active in one and inactive in another. Activity calls are given as the source filed them. Unless noted, calls come from the whole dose curve; as a rule, active = well fitted curve in the direction sought with a large enough effect in the repeat runs; inconclusive = weak or mixed curves; inactive = no such curve, though single readings can be large; an effect the other way counts as inactive or inconclusive.
% is set by controls: 0 for no effect and ±100 for the full control effect.

Chain of Nuclear receptor subfamily 1 group I member 2 (Homo sapiens) (O75469 whole entry, looked up): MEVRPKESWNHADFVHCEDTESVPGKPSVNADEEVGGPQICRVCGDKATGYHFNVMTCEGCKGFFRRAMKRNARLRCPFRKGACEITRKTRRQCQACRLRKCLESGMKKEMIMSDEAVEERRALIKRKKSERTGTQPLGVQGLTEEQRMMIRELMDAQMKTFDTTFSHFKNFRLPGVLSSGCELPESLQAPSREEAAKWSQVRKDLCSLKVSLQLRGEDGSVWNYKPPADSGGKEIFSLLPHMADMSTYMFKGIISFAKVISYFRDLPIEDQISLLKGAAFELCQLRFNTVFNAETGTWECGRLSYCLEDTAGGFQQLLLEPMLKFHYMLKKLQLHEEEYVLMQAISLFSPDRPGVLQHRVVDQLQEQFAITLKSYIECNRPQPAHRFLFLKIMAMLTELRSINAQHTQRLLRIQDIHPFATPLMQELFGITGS
Chain of Cytochrome P450 2D6 (Homo sapiens) (P10635 whole entry, looked up): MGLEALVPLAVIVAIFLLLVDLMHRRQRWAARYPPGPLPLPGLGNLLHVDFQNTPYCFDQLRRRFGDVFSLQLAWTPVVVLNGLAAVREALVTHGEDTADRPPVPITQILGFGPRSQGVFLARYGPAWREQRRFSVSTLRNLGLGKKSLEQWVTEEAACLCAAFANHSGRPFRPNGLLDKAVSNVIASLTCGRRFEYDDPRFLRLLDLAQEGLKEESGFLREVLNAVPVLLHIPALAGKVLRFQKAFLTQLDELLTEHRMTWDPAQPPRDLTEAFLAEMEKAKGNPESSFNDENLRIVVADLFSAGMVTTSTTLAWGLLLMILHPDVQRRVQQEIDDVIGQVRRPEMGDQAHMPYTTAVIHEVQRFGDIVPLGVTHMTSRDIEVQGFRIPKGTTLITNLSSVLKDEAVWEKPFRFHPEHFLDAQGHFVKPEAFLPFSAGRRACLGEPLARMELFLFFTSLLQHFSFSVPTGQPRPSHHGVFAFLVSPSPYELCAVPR
Chain of Thyrotropin-releasing hormone receptor (Homo sapiens) (P34981 whole entry, looked up): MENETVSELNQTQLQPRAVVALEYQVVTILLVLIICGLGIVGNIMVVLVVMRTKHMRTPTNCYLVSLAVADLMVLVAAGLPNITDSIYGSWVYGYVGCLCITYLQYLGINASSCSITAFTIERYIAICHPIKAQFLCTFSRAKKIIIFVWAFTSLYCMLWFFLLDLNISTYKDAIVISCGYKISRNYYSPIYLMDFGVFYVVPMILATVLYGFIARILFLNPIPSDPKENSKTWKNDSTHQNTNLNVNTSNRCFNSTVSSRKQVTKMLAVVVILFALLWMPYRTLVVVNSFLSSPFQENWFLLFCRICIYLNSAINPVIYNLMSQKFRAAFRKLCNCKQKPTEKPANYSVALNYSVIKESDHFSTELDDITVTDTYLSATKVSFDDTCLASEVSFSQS
Chain of Cytochrome P450 2C19 (Homo sapiens) (P33261 whole entry, looked up): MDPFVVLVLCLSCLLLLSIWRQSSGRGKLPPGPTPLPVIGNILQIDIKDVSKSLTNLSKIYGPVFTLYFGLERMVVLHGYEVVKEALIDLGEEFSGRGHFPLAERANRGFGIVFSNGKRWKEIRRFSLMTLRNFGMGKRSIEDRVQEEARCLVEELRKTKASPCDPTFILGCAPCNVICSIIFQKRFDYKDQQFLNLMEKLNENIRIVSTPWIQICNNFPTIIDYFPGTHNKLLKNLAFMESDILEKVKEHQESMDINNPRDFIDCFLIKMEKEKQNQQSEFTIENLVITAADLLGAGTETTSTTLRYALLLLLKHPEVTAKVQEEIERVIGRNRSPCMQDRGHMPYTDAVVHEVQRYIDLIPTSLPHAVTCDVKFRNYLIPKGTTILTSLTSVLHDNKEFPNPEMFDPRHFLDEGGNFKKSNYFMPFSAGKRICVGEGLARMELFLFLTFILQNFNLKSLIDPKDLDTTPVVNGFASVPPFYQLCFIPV
Chain of Cytochrome P450 2C9 (Homo sapiens) (P11712 whole entry, looked up): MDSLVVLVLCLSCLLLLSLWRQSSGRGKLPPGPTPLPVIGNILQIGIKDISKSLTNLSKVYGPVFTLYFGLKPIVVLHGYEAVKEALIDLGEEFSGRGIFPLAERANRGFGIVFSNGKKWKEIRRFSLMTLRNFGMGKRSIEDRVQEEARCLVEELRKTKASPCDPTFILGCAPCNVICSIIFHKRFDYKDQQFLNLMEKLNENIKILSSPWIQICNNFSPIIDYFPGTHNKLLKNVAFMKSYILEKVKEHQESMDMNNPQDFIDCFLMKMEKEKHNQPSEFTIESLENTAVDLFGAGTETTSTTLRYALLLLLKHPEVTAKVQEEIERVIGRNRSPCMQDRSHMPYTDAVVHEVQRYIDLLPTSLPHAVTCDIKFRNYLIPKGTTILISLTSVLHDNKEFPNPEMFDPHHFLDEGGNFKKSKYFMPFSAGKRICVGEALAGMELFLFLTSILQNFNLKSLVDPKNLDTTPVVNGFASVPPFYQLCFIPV
Chain of Progesterone receptor (Homo sapiens) (P06401 whole entry, looked up): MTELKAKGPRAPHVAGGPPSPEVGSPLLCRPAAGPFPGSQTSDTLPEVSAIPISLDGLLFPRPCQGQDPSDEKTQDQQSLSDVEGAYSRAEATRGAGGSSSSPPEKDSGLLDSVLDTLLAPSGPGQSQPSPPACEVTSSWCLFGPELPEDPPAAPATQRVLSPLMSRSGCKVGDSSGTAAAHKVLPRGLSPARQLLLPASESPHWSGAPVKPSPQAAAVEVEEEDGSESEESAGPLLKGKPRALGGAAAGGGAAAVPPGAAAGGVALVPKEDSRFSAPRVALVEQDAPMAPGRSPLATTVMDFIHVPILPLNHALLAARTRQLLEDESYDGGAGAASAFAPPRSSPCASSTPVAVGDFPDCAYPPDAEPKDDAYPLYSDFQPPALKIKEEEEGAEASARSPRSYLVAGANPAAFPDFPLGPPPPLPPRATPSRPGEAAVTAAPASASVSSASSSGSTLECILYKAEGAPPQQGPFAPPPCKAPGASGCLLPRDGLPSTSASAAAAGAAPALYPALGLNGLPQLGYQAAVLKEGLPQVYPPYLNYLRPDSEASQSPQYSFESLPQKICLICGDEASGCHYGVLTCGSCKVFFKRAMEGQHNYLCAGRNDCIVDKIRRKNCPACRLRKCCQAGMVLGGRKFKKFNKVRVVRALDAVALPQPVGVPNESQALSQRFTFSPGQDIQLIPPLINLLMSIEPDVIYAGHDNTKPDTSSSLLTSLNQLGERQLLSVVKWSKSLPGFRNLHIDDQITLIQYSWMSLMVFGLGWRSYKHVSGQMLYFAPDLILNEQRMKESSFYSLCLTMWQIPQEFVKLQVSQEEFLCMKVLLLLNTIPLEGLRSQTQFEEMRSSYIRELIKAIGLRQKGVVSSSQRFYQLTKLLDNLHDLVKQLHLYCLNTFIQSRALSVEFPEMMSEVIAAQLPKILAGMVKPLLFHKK
Chain of Nuclear receptor subfamily 1 group I member 2 (Rattus norvegicus) (Q9R1A7 whole entry, looked up): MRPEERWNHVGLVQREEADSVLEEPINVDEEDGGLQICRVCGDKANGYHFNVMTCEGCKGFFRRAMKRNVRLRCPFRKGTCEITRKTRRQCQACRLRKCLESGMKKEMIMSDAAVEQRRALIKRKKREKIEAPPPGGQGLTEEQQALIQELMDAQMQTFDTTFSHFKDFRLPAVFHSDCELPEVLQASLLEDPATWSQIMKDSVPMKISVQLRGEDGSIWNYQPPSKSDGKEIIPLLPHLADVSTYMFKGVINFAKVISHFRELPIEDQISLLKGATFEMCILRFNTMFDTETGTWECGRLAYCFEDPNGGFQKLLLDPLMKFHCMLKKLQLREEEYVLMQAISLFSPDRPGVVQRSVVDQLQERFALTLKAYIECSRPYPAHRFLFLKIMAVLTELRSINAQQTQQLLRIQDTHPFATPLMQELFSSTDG

For `CCCN[C@H]1CCc2nc(N)sc2C1`, the Potency entry in experiment [1], in experiment [2], in [3], in experiment [4], in [6] and in experiment [7] was “inactive” throughout. The Potency result in [8], in experiment [9] and in [10] was “inactive” each time. In addition, the outcome in experiment [5] was inactive. The max activation in experiment [11] is -1.97% (inactive).
With `CCCOC(=O)c1cc(O)c(O)c(O)c1`, the Potency result in [1], in experiment [2], in experiment [3], in [4], in [7] and in experiment [9] was “inactive” each time. In addition, in [10], the Potency result was “inactive”. Further, the outcome in experiment [5] was inactive. Moreover, the Potency in experiment [8] was 48.3 µM (active) and 30.6 µM (active); in [12], 27.3 µM (active); in experiment [13], 31.6 µM (active) and 35.6 µM (active); in [14], 79.3 µM (active) and 56.4 µM (active).
`Nc1nc(=S)c2[nH]cnc2[nH]1`: the Potency result in experiment [1], in experiment [3], in experiment [15], in [16], in [6] and in experiment [7] was “inactive” each time. Besides, the Potency entry in experiment [9], in experiment [12], in experiment [17], in experiment [18] and in [13] was “inactive” in each case. Moreover, the Potency in experiment [2] is 4.73 µM (active); in [8], 5.31 µM (active) and 9.69 µM (active) and 3.76 µM (active); in [14], 30.9 µM (active); in experiment [19], 38.9 µM (active) and 71 µM (active) and 30.9 µM (active). Moreover, in experiment [5], the compound was classed as inactive. The max activation in [11] was -4.65% (inactive).
`C#CC(C)(CC)OC(=O)c1ccccc1C(=O)O` (centres undefined): the Potency entry in experiment [1], in [2], in experiment [3], in [4], in [6] and in [7] was “inactive” in each case. Further, the Potency result in [9], in experiment [10], in experiment [13], in experiment [14] and in experiment [19] was “inactive” in each case. The compound was called inactive in experiment [5].
As for `CCCCC/C=C/CC1CC(=O)OC1=O` (centres undefined), the Potency entry in experiment [1], in [2], in experiment [3], in [4], in experiment [15] and in [16] was “inactive” in each case. The Potency entry in experiment [7], in experiment [9], in experiment [10], in [12], in [13] and in [19] was “inactive” in each case. In addition, in [5], the call was inactive.
As for `Cc1cc(C2(c3cc(C)c(O)cc3C)OS(=O)(=O)c3ccccc32)c(C)cc1O`, the Potency in experiment [1] was 61.1 µM (active); in [6], 35.5 µM (active) and 13.7 µM (active); in experiment [8], 30.6 µM (active) and 13.7 µM (active); in experiment [10], 30.6 µM (active) and 19.3 µM (active); in experiment [12], 61.1 µM (active) and inactive; in experiment [13], 39.9 µM (active). Further, the Potency in [14] is 7.97 µM (active) and 17.8 µM (active); in experiment [19], 5.03 µM (active) and 7.96 µM (active). Besides, the Potency entry in experiment [2], in [3], in experiment [4], in experiment [7] and in experiment [9] was “inactive” throughout. The compound was classed as inactive in experiment [5].
